The source of these data is PubChem BioAssay (NCI).

Some test systems named below: EKVX NSCLC; SN12C renal; UO-31 renal; TK-10 renal; ACHN renal; CAKI-1 renal; CCRF-CEM leukemia; MOLT-4 leukemia; SR leukemia.
What all share (assay): NCI-60 one-dose screen, 48 h (100 = growth as untreated, 0 = no growth, -100 = all killed)
Holding throughout (settings): 10 µM unless noted

The structures appear in SMILES notation. This is part of a sample that, as a whole, favours compounds with a hit. Of some 83,000 tested, about 20% had one in any assay.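 Note: values are percent growth. 100 is the growth of untreated cells, values between 100 and 0 indicate rising inhibition; between -100 and 0 indicates cell death.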 A number with no mark means an inactive call. Active and inactive are the calls of the source. Rule for the calls: active = growth percent below 10; inactive = the rest.

For `O=C(O)c1ccccc1C(=O)OC1CCCC2CCCC21` (stereo not drawn), the growth in the assay with EKVX NSCLC is 92.4%; in the assay with SN12C renal, 95.8%; in the assay with UO-31 renal, 104%; in the assay with TK-10 renal, 116%; with ACHN renal it was 103%; with CAKI-1 renal it was 93.1%. Moreover, the growth is 97% in the assay with CCRF-CEM leukemia, 98.7% with MOLT-4 leukemia and 104% with SR leukemia.
Take `N#CCCCCCn1c2ccccc2c2c3c(c4c5ccccc5[nH]c4c21)C(=O)N(O)C3=O`: the growth is 46% in the assay with EKVX NSCLC; 6.13% (active) in the assay with SN12C renal; -44.9% (active) in the assay with UO-31 renal; 22% with TK-10 renal; -81.6% (active) in the assay on ACHN renal; -59.9% (active) with CAKI-1 renal. Besides, the results for the growth in the assay with CCRF-CEM leukemia, in the assay on MOLT-4 leukemia and in the assay on SR leukemia were -1.67% (active), -21.3% (active) and -9.51% (active), respectively.
Take `COc1ccc(-c2nn(-c3cccc(Cl)c3)cc2C2CC(c3ccccc3)=NN2C(C)=O)cc1` (stereo not drawn): the growth with EKVX NSCLC was 67.6%; in the assay with SN12C renal, 69.7%; in the assay on UO-31 renal, 58.9%; with TK-10 renal, 62.8%; in the assay on ACHN renal, 15.1%; in the assay with CAKI-1 renal, 53%. Moreover, the growth with CCRF-CEM leukemia is 83%; in the assay on MOLT-4 leukemia, 93.9%; in the assay on SR leukemia, 75.6%.
For the molecule `COc1ccc(C(=O)C(C)Br)cc1OC` (stereo not drawn), the growth is 98.4% with EKVX NSCLC; 72.9% in the assay with SN12C renal; 71.8% in the assay on UO-31 renal; 101% with TK-10 renal; 80.3% in the assay on ACHN renal; 60.1% with CAKI-1 renal. Further, the values for the growth in the assay with CCRF-CEM leukemia, in the assay with MOLT-4 leukemia and in the assay on SR leukemia were 26.7%, 71.3% and 18.6%, respectively.
`COc1cc(/C=C2\COc3ccc(O)c(O)c3C2=O)cc(OC)c1`: the growth is 56.4% in the assay on EKVX NSCLC; -89.7% (active) with SN12C renal; -95.6% (active) in the assay with UO-31 renal; 16.3% in the assay on TK-10 renal; -85.7% (active) with ACHN renal; 4.89% (active) with CAKI-1 renal. For the same molecule, the growth with CCRF-CEM leukemia was 3.2% (active); in the assay with MOLT-4 leukemia, -24.3% (active); with SR leukemia it was -13.6% (active).
Regarding `Cc1nc2cc(NC(=O)CN3CCN(CCN4C(=O)c5cccc6cccc(c56)C4=O)CC3)ccc2s1`, the growth with EKVX NSCLC was 69.9%; in the assay on SN12C renal, 39.8%; in the assay on UO-31 renal it was 53.6%; in the assay on TK-10 renal it was 87.9%; with ACHN renal, 33.9%; in the assay with CAKI-1 renal it was 72.9%. The growth with CCRF-CEM leukemia was 31.7%; in the assay on MOLT-4 leukemia it was 9.64% (active); with SR leukemia, 22%.
With `O=c1ccn(C2CCCO2)c(=O)[nH]1` (stereo not drawn), the growth with EKVX NSCLC is 107%; in the assay with SN12C renal it was 109%; in the assay with UO-31 renal, 95.4%; with TK-10 renal it was 120%; with ACHN renal, 98.7%; with CAKI-1 renal, 110%. Also, the growth in the assay on CCRF-CEM leukemia is 97%; in the assay with MOLT-4 leukemia, 97.7%; in the assay with SR leukemia, 114%.
With `O=C(C(=O)N1CCCCC1)c1ccc(OC2OC(CO)C(O)C(O)C2O)cc1` (stereo not drawn), the growth with EKVX NSCLC is 111%; with SN12C renal, 98.9%; with UO-31 renal, 105%; in the assay with TK-10 renal it was 107%; with ACHN renal, 107%; in the assay on CAKI-1 renal, 94.4%. Also, the growth in the assay on CCRF-CEM leukemia was 97.7%; in the assay on MOLT-4 leukemia, 87.7%; in the assay with SR leukemia, 101%.
Take `CCOC(=O)C1C(=O)OC2CCCCC21` (stereo not drawn): the growth was 120% with EKVX NSCLC; 102% with SN12C renal; 79.6% in the assay with UO-31 renal; 122% in the assay on TK-10 renal; 102% with ACHN renal; 96.1% in the assay with CAKI-1 renal. The growth in the assay on CCRF-CEM leukemia was 106%; in the assay on MOLT-4 leukemia it was 89%; in the assay with SR leukemia it was 88%.
In the case of `COc1ccc(C2CC(c3ccc(OC)c(OC)c3)=NN2C(=O)c2cc(OC)c(OC)c(OC)c2)c(OC)c1` (stereo not drawn), the growth is 86.7% in the assay with EKVX NSCLC; 91.3% in the assay on SN12C renal; 42.2% in the assay with UO-31 renal; 87.7% in the assay on TK-10 renal; 65.2% with ACHN renal; 34.6% with CAKI-1 renal. Moreover, the growth is 92.9% in the assay with CCRF-CEM leukemia, 106% with MOLT-4 leukemia and 48.7% in the assay on SR leukemia.
As for `Nc1ccc2c(c1)/C(=N/O)c1cc([N+](=O)[O-])ccc1-2`, the growth in the assay on EKVX NSCLC was 85.9%; with SN12C renal it was 86.2%; in the assay with UO-31 renal, 21.7%; in the assay with TK-10 renal, 57.6%; with ACHN renal, 58.7%; in the assay on CAKI-1 renal, 46.6%. Besides, the growth is 25% in the assay with CCRF-CEM leukemia, 25.6% in the assay on MOLT-4 leukemia and 9.6% (active) with SR leukemia.
As for `COc1ccc(/C(=C2\O[C@@H]([C@H](O)CO)[C@H]3OC(C)(C)O[C@@H]23)c2cc(OC)c(OC)c(OC)c2)cc1O`, the growth in the assay on EKVX NSCLC is 97%; in the assay on SN12C renal it was 95.6%; in the assay with UO-31 renal it was 90.1%; with TK-10 renal, 106%; in the assay with ACHN renal, 78.5%; in the assay with CAKI-1 renal it was 105%. The growth in the assay with CCRF-CEM leukemia was 95.3%; in the assay with MOLT-4 leukemia it was 78.1%; in the assay on SR leukemia it was -13% (active).
As for `O=[N+]([O-])c1ccc(Oc2cccc(C(F)(F)F)c2)c([N+](=O)[O-])c1`, the growth was 111% with EKVX NSCLC; 28.2% in the assay on SN12C renal; 28.6% in the assay with UO-31 renal; 11.2% with TK-10 renal; 42% with ACHN renal; 20.2% with CAKI-1 renal. The growth in the assay with CCRF-CEM leukemia is 14.7%; with MOLT-4 leukemia, 17.1%; with SR leukemia, 5.65% (active).
For `Cn1c(=O)c2c(nc(Br)n2CCC(=O)Nc2ccc(F)cc2)n(C)c1=O`, the growth was 108% in the assay with EKVX NSCLC; 106% in the assay on SN12C renal; 78.3% in the assay on UO-31 renal; 103% in the assay on TK-10 renal; 102% with ACHN renal; 93.7% in the assay with CAKI-1 renal. Also, the growth in the assay on CCRF-CEM leukemia was 99.5%; in the assay with MOLT-4 leukemia, 95.9%; in the assay on SR leukemia, 107%.
For `Cc1ccc(NC(=O)COC(=O)c2ccc(S(=O)(=O)N3CCCCCC3)cc2)cc1`, the growth in the assay on EKVX NSCLC was 111%; in the assay on SN12C renal, 98.7%; in the assay with UO-31 renal it was 85.8%; in the assay on TK-10 renal it was 178%; with ACHN renal, 107%; with CAKI-1 renal, 108%. The values for the growth in the assay on CCRF-CEM leukemia, with MOLT-4 leukemia and with SR leukemia were 135%, 127% and 131%, respectively.
As to `O=NC1CC=CCC1c1ccccc1` (stereo not drawn), the growth in the assay with EKVX NSCLC was 101%; in the assay on SN12C renal, 108%; in the assay with UO-31 renal, 84.2%; in the assay on TK-10 renal, 103%; with ACHN renal, 93.9%; in the assay on CAKI-1 renal, 103%. For the same molecule, the growth in the assay on CCRF-CEM leukemia is 111%; in the assay with MOLT-4 leukemia, 102%; with SR leukemia, 101%.
On to `Cn1cnc([N+](=O)[O-])c1S(=O)(=O)Oc1ccc(Cl)cc1`, for which the growth is 102% in the assay on EKVX NSCLC; 94.5% in the assay on SN12C renal; -82% (active) with UO-31 renal; 96.1% in the assay on TK-10 renal; -70.8% (active) in the assay with ACHN renal; -65.1% (active) in the assay with CAKI-1 renal. For the same molecule, the growth with CCRF-CEM leukemia is -49.8% (active); in the assay on MOLT-4 leukemia, -0.321% (active); in the assay on SR leukemia, 25.3%.
